KB-3-1 cytotox: KB-3-1 parental cell cytotoxicity | Potency, µM (highest dose often 46.1 µM), most hits filed as cytotoxic | KB-3-1 viability, CellTiter-Glo ATP luminescence, 72 h | hit rate 1.4% among 400,000; note: nearly all actives have a fitted effect of over 60% in size
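KB-3-1 parental drug-naive adenocarcinoma cells in DMEM/10% FBS, incubated 72 h at 37 C with pin-transferred compounds across a concentration series. Viability by CellTiter-Glo luminescence; concentration-response curves fitted after normalization.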
TDP1 cell noCPT: qHTS for Inhibitors of human tyrosyl-DNA phosphodiesterase 1 (TDP1): qHTS in cells in absence of CPT; DT40 Tdp1-/- hTDP1 cells, no CPT, ATP luminescence, 48 h; Potency, µM (titrated, usually from 46.2 µM), for inactives: top-dose activity change, negative = growth inhibition, usual class: inhibitors; hit rate 15% among 420,000; AID 686978, 2013; note: nearly all actives have a fitted effect of over 55% in size
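DT40 Tdp1-/-;hTDP1 cells, no CPT (DMSO vehicle only), 400 cells/well; compounds pin-transferred; ≥48 hr, 37 °C; CellTiter-Glo 30 min RT dark, luminescence read.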
HT1080 IDH1KD tx: HT-1080 IDH1 knockdown cell toxicity (counter line); HT-1080 IDH1 knockdown viability, ATP luminescence, 48 h; Potency, µM (titrated, usually from 46.1 µM), for inactives: top-dose activity, negative = toxicity, hits mostly cytotoxic; hit rate 2% among 360,000; AID 686971;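 note: 0% = DMSO wells and -100% = cell-free medium wells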
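In this qHTS, HT-1080 cells depleted of IDH1 are exposed for 48 h at 37 °C to compound titrations. Toxicity is scored from CellTiter-Glo luminescence, with DMSO as full viability and medium alone as none.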
TDP1 cell CPT: DT40-hTDP1 cell growth loss with CPT; AID 686979; hit rate 12% among 420,000; chicken DT40 Tdp1-/-;hTDP1 cells + 20 nM CPT, ATP luminescence, 48 h; Potency, µM (titrated, usually from 46.2 µM), for inactives: at the highest dose activity change, negative = growth inhibition, usual class: inhibitors; note: nearly all actives have a fitted effect of over 55% in size
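Chicken DT40 Tdp1-/- cells complemented with human TDP1, 400 cells/well, exposed to compounds plus 20 nM camptothecin for at least 48 h at 37 C; viability read as ATP content by CellTiter-Glo luminescence.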
KB-V1 MDR tox: KB-V1 MDR subline cytotoxicity; KB-V1 MDR cells viability, CellTiter-Glo, 72 h; AID 1347076; Potency, µM (top dose mostly 46.1 µM), hits mostly cytotoxic; hit rate 3.4% among 400,000; note: nearly all actives have a fitted effect of over 60% in size
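Following 72 h at 37 degrees C with compound, KB-V1 cell viability was read by CellTiter-Glo luminescence, medium being phenol-red-free DMEM plus 10% FBS; concentration-response parameters came from normalized, curve-fitted qHTS data.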
HT1080NT lethal: kills 2HG-producing HT-1080-NT fibrosarcoma cells; HT-1080-NT fibrosarcoma viability, CellTiter-Glo ATP luminescence, 48 h; Potency, µM (highest dose often 46.1 µM), without a hit: at the top dose activity, negative = less viability, usual class: cytotoxic; hit rate 1.6% among 360,000; AID 686970;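 note: NT is the 2HG producing partner of a matched IDH1 knockdown line; 0% = DMSO-treated cells and -100% = media-only wells without cells; nearly all actives have a fitted effect of over 55% in size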
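750 cells/well, RPMI + 5% FBS; 2 h settle, compound pin-transfer, 48 h at 37 degrees C. CellTiter-Glo 10 min RT, luminescence. Normalized to DMSO and media-only wells.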
Starred values were filed as active, the others as inactive; i = inactive; ? = inconclusive; . = no result shown; [ ] = another dose, or the depositor's remark. Only some compounds are listed: those with a hit (about 19% of all), similar ones and a draw of the others. Calls come from the whole dose curve; as a rule, active = well fitted curve in the direction sought with a large enough effect; inconclusive = small, poorly fitted or top-dose-only effect, or another doubt; inactive = no such curve, though single readings can be large; an effect the other way counts as inactive or inconclusive. Unless noted, % is set by controls: 0 for no effect and ±100 for the full control effect; potency is the fitted concentration of half-maximal effect.

SMILES	KB-3-1 cytotox	TDP1 cell noCPT	HT1080 IDH1KD tx	TDP1 cell CPT	KB-V1 MDR tox	HT1080NT lethal
O=C(NCc1ccccc1)C1C(=O)Nc2ccccc2C(=O)N1c1ccc2c(c1)OCCO2 (configuration not stated)	i	-28%	0%	-5%	i	5%
COc1cc(C(=O)NNC(=O)CNC(=O)C2CCCCC2)ccc1OC(C)C	i	-7%	4%	-27%	i	8%
Cc1ccc(NC(=O)CSc2nnnn2C2CC2)cc1S(=O)(=O)N1CCOCC1	i	-29%	-1%	-23%	i	-4%
S=C(NCc1ccccn1)Nc1cccc(Cl)c1	i	?	-4%	?	i	2%
Cc1cc(C)n(-c2cc(N3CCN(S(=O)(=O)c4ccc(Br)cc4)CC3)ccc2[N+](=O)[O-])n1	?	12µM*	1%	12µM*	?	3%
CC(=O)CSc1ccc(-c2nc3cc(C)c(C)cc3[nH]2)cn1	i	?	-30%	?	?	-17%
CCc1nc2c(OCc3ccccc3C(=O)OC)cccn2c1N(C)C(=O)c1cccc(OC)c1	?	23µM*	1%	13µM*	?	-4%
Cc1cccc(C)c1NC(=O)/C(C#N)=C/c1cccs1	i	?	-2%	12µM*	i	-2%
O=C(NC1CCSc2ccccc21)c1ccccc1Br (configuration not stated)	i	-1%	7%	-26%	i	14%
CC(C)c1nc2cc(C(=O)N3CCNC(=O)C3c3ccc(F)cc3)ccc2o1 (configuration not stated)	i	-25%	-2%	?	i	-7%
CCOC(=O)C1=C(C)Nc2ncnn2C1/C=C/c1ccccc1 (configuration not stated)	?	?	?	?	10µM*	?
COC(CNC(=O)CN1CCN(Cc2ccc(F)cc2Cl)C1=O)OC	i	-2%	18%	-20%	i	-1%
CCc1ccc(C2NC(=S)NC3=C2C(=O)N(c2ccccc2OC)C(c2ccc(CC)cc2)N3)cc1 (configuration not stated)	i	18µM*	-3%	16µM*	?	1%
COc1cccc(CC(=O)Nc2ccc(-c3nc4ccccc4s3)cc2)c1	i	-5%	.	-21%	i	.
Cc1nnc(NC(=O)CSc2nccn2Cc2ccccc2)s1	i	?	-2%	-11%	i	0%
CCc1ccccc1NC(=O)c1cnn2c(C(F)(F)F)cc(-c3ccc(OC)c(OC)c3)nc12	i	.	.	.	?	.
CCn1ccc2c(OCC(=O)NCc3ccccc3)cccc2c1=O	i	?	.	-8%	i	.
O=C1CSc2ccc(C(=O)NCCc3ccc(Cl)cc3Cl)cc2N1	i	15µM*	?	?	i	?
CCCOc1ccc(CC2C(=O)Nc3ccc(Br)cc32)cc1 (configuration not stated)	i	18µM*	.	?	i	.
O=C(c1cccs1)N1CCCC(c2nc3c(nnn3Cc3ccccc3)c(=O)[nH]2)C1 (configuration not stated)	i	11%	0%	?	i	-2%
O=C1CC(N2CCOCC2)=NN1c1ccc([N+](=O)[O-])cc1	i	26µM*	-10%	?	i	-6%
COc1ccc(-c2cc3nc(NCCCN(C)C)n(C)c(=O)c3s2)c(C)c1	i	?	-29%	?	i	?
O=C(CCNS(=O)(=O)c1ccccc1)NNC(=O)COc1ccccc1F	i	14%	4%	5%	?	-3%[9.24 µM]
Cc1ccc(NC(=O)NC(=O)COc2ccccc2C(N)=O)c(C)c1	i	22%	5%	9%	i	10%
COc1ccccc1N(CC1CO1)S(=O)(=O)c1ccc(C)cc1 (configuration not stated)	i	21µM*	-2%	?	i	-10%
SMILES	KB-3-1 cytotox	TDP1 cell noCPT	HT1080 IDH1KD tx	TDP1 cell CPT	KB-V1 MDR tox	HT1080NT lethal
CCn1c(CSc2nc(C)cc(C)n2)nnc1SCC(=O)Nc1nc(-c2ccccc2)cs1	i	?	-5%	21µM*	?	-9%
CCCCOc1cccc(C(=O)NC(=S)Nc2cccnc2)c1	i	?	1%	-27%	18µM*	-3%
Cc1cccc(NC(=O)CN2CCN(C(=O)CNC(=O)Cc3cccc4ccccc34)CC2)c1C	i	10µM*	-5%	23µM*	i	-12%
N#Cc1ccccc1OCC(=O)Nc1ccc(S(=O)(=O)N2CCOCC2)cc1	i	?	11%	-21%	i	-3%
Cc1cccc(C)c1NC(=O)CNC(=O)c1ccc(N2CCCC2=O)cc1	i	5%	4%	12%	i	9%
O=C(NCc1ccco1)c1ccccc1	i	0%	0%	2%	i	8%
O=c1cnc2cnc(Oc3ccccc3)nc2n1C[C@H]1CCCO1	.	?	.	-16%	.	.
COc1ccccc1NC(=O)Cn1c(=O)n(CC(=O)NCc2ccccc2Cl)c(=O)c2sccc21	i	-4%	.	-4%	i	.
CCOc1cc(C(=O)NCC(c2ccc(N(C)C)cc2)N2CCOCC2)cc(OCC)c1OCC (configuration not stated)	i	18µM*	.	21µM*	i	.
Cn1c(=O)n(C)c2cc(CNC(=O)[C@H]3O[C@@H](n4ccc(=O)[nH]c4=O)[C@H](O)[C@@H]3O)ccc21	i	11%	3%	5%	i	21%
CCC(=O)Nc1ccc(C)cc1-c1nc2ccccc2n(C(C)C(=O)Nc2ccccc2CC)c1=O (configuration not stated)	i	21µM*	.	18µM*	i	.
O=C(Nc1ccc(N2CCN(C(=O)c3cccs3)CC2)c(Cl)c1)c1ccco1	?	15µM*	?	?	3.7µM*	-4%
COc1ccc(-c2csc(NC(=O)CN3C(=O)C4CC=CCC4C3=O)n2)cc1OC (configuration not stated)	i	8.2µM*	-8%	?	i	1%
O=C(NCc1ccco1)c1ccc(CS(=O)(=O)Cc2ccc(Cl)cc2)o1	i	?	-46%	-31%	15µM*	0%
NCCCCCc1nnc(SCc2ccc(F)cc2)o1	i	.	.	.	i	.
Cc1ccc(CNC(=O)CSc2ncc3c(n2)-c2cc(Cl)ccc2N(C)S3(=O)=O)cc1	i	?	.	?	i	.
COC(=O)/C=C1\OCc2cc(OCc3ccccc3)ccc21	i	?	-19%	?	i	-19%
CC(C)(C)c1ccc(-c2noc(CCC(=O)NCC3CCCO3)n2)cc1 (configuration not stated)	?	?	-18%	21µM*	?	-3%
CCc1ccccc1N(CC)C(=O)c1cn(CC)c(=O)c2cc(OC)c(OC)cc12	i	21µM*	-13%	?	i	-2%
CCOC(=O)c1cccc(NC(=O)c2ccc3c(c2)nnn3CC)c1	i	?	.	?	i	.
COc1ccccc1CNS(=O)(=O)c1cnc(N)nc1	.	-6%	.	1%	.	.
O=C(CSc1nc2ccccc2nc1Cc1ccc(Cl)cc1)N1CCCc2ccccc21	i	-29%	.	-1%	i	.
